The text below walks through data of the supplement of paper PMC12669032.

The test system of one test is Roseburia intestinalis. Put plainly: growth AUC relative to DMSO control (median of replicates) (fraction); higher = more growth (less inhibition), active = hit call of the paper. The note with it: 20 µM; 24 h. In a few lines:
(§1)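 Gut bacterial monocultures were grown anaerobically at 37 °C in mGAM, starting at OD600 0.05, with 20 µM compound (1% DMSO) in round-bottom 96-well plates under pierced gas-permeable seals. OD600 was read hourly for 24 h. Area under the growth curve (minimum OD set to 0) was normalised to the plate median of DMSO controls, or to row and column medians on the industrial chemical plate. The value is the median of three biological replicates grown on separate days.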

Another test relates to Streptococcus salivarius. The description is as above. Conditions: 20 µM; 24 h. In a few lines:
as §1

Values without a mark were called inactive.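 Rule for the calls: active = AUC reduced over 20% with Padj below 0.05 in at least 2 of 3 replicates; inactive = otherwise.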

Take `CCOC(=O)COc1cc(-c2nn(C)c(OC(F)F)c2Cl)c(F)cc1Cl`: the “growth AUC” value was 0.973 in the test on Roseburia intestinalis and 0.993 with Streptococcus salivarius.

Turning to `O=C(NC(=O)c1c(F)cccc1F)Nc1ccc(Cl)c(Oc2ncc(C(F)(F)F)cc2Cl)c1`, the “growth AUC” value in the test with Roseburia intestinalis was 1; in the test on Streptococcus salivarius it was 1.02.

`CC(Oc1cc(Cl)c(Cl)cc1Cl)C(=O)O` (centres undefined): the “growth AUC” value with Roseburia intestinalis was 0.935; with Streptococcus salivarius, 0.976.

In the case of `COc1nn(CSP(=S)(OC)OC)c(=O)s1`, the “growth AUC” value was 1.06 in the test on Roseburia intestinalis and 0.985 in the test with Streptococcus salivarius.

With `C=CCC1=C(C)C(OC(=O)C2C(C=C(C)C)C2(C)C)CC1=O` (centres undefined), the results for the “growth AUC” value in the test on Roseburia intestinalis and in the test on Streptococcus salivarius were 0.968 and 0.986, respectively.

`CC(C)(C)C(O)(CCc1ccc(Cl)cc1)Cn1cncn1` (centres undefined): the “growth AUC” value with Roseburia intestinalis is 1.1; in the test with Streptococcus salivarius, 1.01.

For `CCOC(=O)/C=C(C)/C=C/C[C@@H](C)CCCC(C)C`, the “growth AUC” value was 1.09 in the test with Roseburia intestinalis and 0.972 with Streptococcus salivarius.

As for `CCOC(=O)C(SP(=S)(OC)OC)c1ccccc1` (centres undefined), the “growth AUC” value is 1.03 with Roseburia intestinalis and 1 in the test with Streptococcus salivarius.

Regarding `Cc1cnc(C2=NC(C)(C(C)C)C(=O)N2)c(C(=O)O)c1` (centres undefined), the “growth AUC” value with Roseburia intestinalis is 0.997; with Streptococcus salivarius it was 1.03.

Consider `CN(C)S(=O)(=O)N(SC(F)(Cl)Cl)c1ccccc1`, for which the “growth AUC” value in the test with Roseburia intestinalis was 0.993; in the test on Streptococcus salivarius, 0.998.

In the case of `COC(C)(C)CCCC(C)C/C=C/C(C)=C/C(=O)OC(C)C` (centres undefined), the “growth AUC” value in the test with Roseburia intestinalis and in the test on Streptococcus salivarius was 1.01 each time.

`Clc1cc(Cl)nc(-c2ccccc2)n1`: the results for the “growth AUC” value with Roseburia intestinalis and with Streptococcus salivarius were 0.956 and 0.99, respectively.

For the compound `C=CCOC(=O)C(C)(C)OC(=O)c1cc(-n2c(=O)cc(C(F)(F)F)n(C)c2=O)ccc1Cl`, the “growth AUC” value was 0.994 in the test on Roseburia intestinalis and 0.98 in the test on Streptococcus salivarius.

In the case of `CCS(=O)Cc1ccccc1OC(=O)NC` (centres undefined), the “growth AUC” value is 1.02 in the test on Roseburia intestinalis and 0.987 in the test with Streptococcus salivarius.

Take `CNC1=C(c2cccc(C(F)(F)F)c2)C(=O)C(c2ccccc2)O1` (centres undefined): the “growth AUC” value in the test with Roseburia intestinalis is 1.04; with Streptococcus salivarius, 0.988.

Regarding `O=[N+]([O-])NC1=NCOCN1Cc1cnc(Cl)s1`, the “growth AUC” value in the test on Roseburia intestinalis was 0.941; in the test with Streptococcus salivarius, 0.85.

Take `CCC(C)(C)c1ccc(O)cc1`: the “growth AUC” value in the test on Roseburia intestinalis and in the test on Streptococcus salivarius was 0.995 in each case.

For the compound `CCN(CC)C(=O)/C(Cl)=C(/C)OP(=O)(OC)OC`, the “growth AUC” value was 1.01 in the test with Roseburia intestinalis and 0.994 in the test with Streptococcus salivarius.

Regarding `CSc1nc(N=[N+]=[N-])nc(NC(C)C)n1`, the “growth AUC” value with Roseburia intestinalis was 1.1; in the test with Streptococcus salivarius it was 1.07.

For the compound `CN(C)C(CSS(=O)(=O)[O-])CSS(=O)(=O)[O-].[Na+].[Na+]`, the “growth AUC” value was 1.24 in the test on Roseburia intestinalis and 0.961 with Streptococcus salivarius.

As for `CN(C)C(=S)[S-].CN(C)C(=S)[S-].[Zn+2]`, the “growth AUC” value with Roseburia intestinalis was 0.792; with Streptococcus salivarius it was 0.925.

Take `CCOP(=S)(OCC)SCn1nnc2ccccc2c1=O`: the results for the “growth AUC” value in the test with Roseburia intestinalis and in the test with Streptococcus salivarius were 1.11 and 0.993, respectively.
